PubChem BioAssay (NCATS)
Values joined by “and” are separate entries in the source; they are usually repeats but may differ in a detail not shown here. Identical values can stand only once. Results filed as inconclusive are left out. Where a call stands in place of a potency, no number is given. Active and inactive are the calls of the source. The call rests on the fitted dose curve; in most records, active means well fitted curve in the direction sought with a large enough effect; inconclusive means small, poorly fitted or top-dose-only effect, or another doubt; inactive means no such curve, though single readings can be large; an effect the other way counts as inactive or inconclusive. Non-standard residues stand in square brackets, D forms with d. Residues, ends and D or L forms follow the SMILES beside them. *: point of attachment. Sta = CC(C)C[C@H](N)[C@@H](O)CC(=O)O; Isovaleryl = CC(C)CC(=O)*

What was measured:
[1] = target: Voltage-gated inwardly rectifying potassium channel KCNH2 (Homo sapiens) (UniProt Q12809); test: qHTS Assay for Small Molecule Inhibitors of the Human hERG Channel Activity (AID 588834);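 further: lower thallium flux fluorescence means stronger hERG block; nearly all actives have a fitted effect of over 50% in size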
Procedure, shortened: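 hERG-BacMam U2OS, 2000 cells/well; 0.7X FluxOR loading 1 hr RT dark; cpd ~10 min 37 °C; stim buffer; FDSS fluorescence 2 min @ 1 s; AC50 Hill fit.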

[2] = target: Luciferin 4-monooxygenase (Photinus pyralis) (UniProt P08659); test: Biochemical firefly luciferase enzyme assay for NPC (AID 624030); further: nearly all actives have a fitted effect of over 70% in size
Procedure, shortened: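 Direct inhibition of firefly luciferase enzyme (10 nM final, 50 mM Tris Acetate) assessed by luminescence within 5 minutes. Percent activity scaled between DMSO and PTC124 positive control, with concentration-effect curves classified by fit quality and response.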

[3] = S16 Schwann cell viability assay (CellTiter-Glo assay) (AID 624031); further: nearly all actives have a fitted effect of over 70% in size
Procedure, shortened: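 This viability control uses native rat S16 Schwann cells grown in DMEM plus 10% FBS. After a 24 h compound treatment at 37 °C, CellTiter-Glo luminescence reports ATP content, scaled against DMSO-treated and cell-free wells.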
Potency means the concentration at half of the fitted maximal effect.

Voltage-gated inwardly rectifying potassium channel KCNH2 (Homo sapiens), sequence (Q12809 whole entry, looked up): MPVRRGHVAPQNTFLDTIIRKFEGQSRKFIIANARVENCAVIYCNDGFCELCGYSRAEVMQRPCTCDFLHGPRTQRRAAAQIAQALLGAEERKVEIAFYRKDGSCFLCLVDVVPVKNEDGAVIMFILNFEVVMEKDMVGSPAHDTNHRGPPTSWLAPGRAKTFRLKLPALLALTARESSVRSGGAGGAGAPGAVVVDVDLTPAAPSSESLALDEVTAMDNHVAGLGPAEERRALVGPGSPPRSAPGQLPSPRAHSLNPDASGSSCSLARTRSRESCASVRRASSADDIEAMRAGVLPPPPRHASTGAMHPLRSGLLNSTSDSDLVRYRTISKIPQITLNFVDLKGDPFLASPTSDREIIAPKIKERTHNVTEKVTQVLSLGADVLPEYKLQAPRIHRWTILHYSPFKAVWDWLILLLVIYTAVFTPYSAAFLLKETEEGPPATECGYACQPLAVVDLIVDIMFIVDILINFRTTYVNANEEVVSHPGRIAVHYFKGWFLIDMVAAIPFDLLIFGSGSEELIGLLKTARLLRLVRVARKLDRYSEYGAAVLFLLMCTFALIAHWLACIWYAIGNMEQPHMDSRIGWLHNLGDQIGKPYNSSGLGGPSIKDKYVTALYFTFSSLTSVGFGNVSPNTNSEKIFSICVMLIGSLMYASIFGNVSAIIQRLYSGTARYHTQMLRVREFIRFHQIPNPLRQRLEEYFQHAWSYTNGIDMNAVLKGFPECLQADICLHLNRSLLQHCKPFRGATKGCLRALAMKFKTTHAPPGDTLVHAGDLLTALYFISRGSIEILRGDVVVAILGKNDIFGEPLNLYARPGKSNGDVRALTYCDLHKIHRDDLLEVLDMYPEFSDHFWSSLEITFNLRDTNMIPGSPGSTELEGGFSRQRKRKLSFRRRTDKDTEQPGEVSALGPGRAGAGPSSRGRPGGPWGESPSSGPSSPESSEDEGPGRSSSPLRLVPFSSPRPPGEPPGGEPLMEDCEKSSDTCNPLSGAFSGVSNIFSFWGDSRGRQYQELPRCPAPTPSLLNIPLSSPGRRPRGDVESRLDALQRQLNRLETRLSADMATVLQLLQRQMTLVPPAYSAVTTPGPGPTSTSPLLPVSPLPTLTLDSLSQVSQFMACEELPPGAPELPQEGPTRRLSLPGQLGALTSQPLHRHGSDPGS
Luciferin 4-monooxygenase (Photinus pyralis), sequence (P08659 whole entry, looked up): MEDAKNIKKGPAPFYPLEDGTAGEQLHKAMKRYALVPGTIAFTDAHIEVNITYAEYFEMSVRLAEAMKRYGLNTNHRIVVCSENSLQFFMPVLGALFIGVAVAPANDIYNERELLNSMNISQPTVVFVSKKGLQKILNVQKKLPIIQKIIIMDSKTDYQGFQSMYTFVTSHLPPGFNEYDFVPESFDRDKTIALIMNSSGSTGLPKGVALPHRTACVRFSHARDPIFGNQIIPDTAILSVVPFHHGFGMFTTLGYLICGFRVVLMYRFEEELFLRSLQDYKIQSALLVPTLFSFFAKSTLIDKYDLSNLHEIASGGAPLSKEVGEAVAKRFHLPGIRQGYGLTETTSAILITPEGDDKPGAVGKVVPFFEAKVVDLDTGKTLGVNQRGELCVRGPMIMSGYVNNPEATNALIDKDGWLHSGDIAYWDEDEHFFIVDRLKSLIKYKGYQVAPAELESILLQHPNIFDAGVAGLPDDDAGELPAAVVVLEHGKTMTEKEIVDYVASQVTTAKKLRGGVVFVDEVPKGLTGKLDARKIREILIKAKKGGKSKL

| SMILES | Potency [1] | Potency [2] | Potency [3] |
| --- | --- | --- | --- |
| CC1(C)CCC(C)(C)c2cc(NC(=O)c3ccc(C(=O)O)cc3)ccc21 | inactive |  |  |
| Nc1cccc2c1CN(C1CCC(=O)NC1=O)C2=O (centres undefined) | inactive | inactive |  |
| Nc1nc(OCc2ccccc2)c2[nH]cnc2n1 | inactive |  |  |
| CN1CCC(=C2c3ccccc3CCc3sccc32)CC1 | 10 µM (active) | inactive |  |
| CCCCc1ccc2nc(NC(=O)OC)[nH]c2c1 | inactive |  |  |
| Oc1ccc(OCc2ccccc2)cc1 | inactive |  |  |
| COc1c(O)cc2c(c1O)[C@@H]1O[C@H](CO)[C@@H](O)[C@H](O)[C@H]1OC2=O | inactive |  |  |
| CC(C)CC(=O)N[C@H](C(=O)N[C@H](C(=O)N[C@@H](CC(C)C)[C@@H](O)CC(=O)N[C@@H](C)C(=O)N[C@@H](CC(C)C)[C@@H](O)CC(=O)O)C(C)C)C(C)C (Isovaleryl-VV[Sta]A[Sta]-OH) | inactive |  |  |
| Clc1ccc(C(Cn2ccnc2)OCc2ccsc2Cl)c(Cl)c1 (centres undefined) | 10 µM (active) | inactive |  |
| CC(C)c1ccc2c(c1)c(SC(C)(C)C)c(CC(C)(C)C(=O)O)n2Cc1ccc(Cl)cc1 | inactive |  |  |
| CCCCCCCCCCCCCCCCCCCCCCO | inactive | inactive |  |
| S=c1nc[nH]c2nc[nH]c12 | inactive |  |  |
| Cc1nc(Nc2ncc(C(=O)Nc3c(C)cccc3Cl)s2)cc(N2CCN(CCO)CC2)n1 | inactive | inactive |  |
| CNC[C@@H](O)[C@@H](O)[C@H](O)[C@H](O)CO | inactive | inactive |  |
| O=c1cc(N2CCOCC2)oc2c(-c3ccccc3)cccc12 | inactive |  |  |
| O=C(c1ccccc1)c1ccc2n1CCC2C(=O)O (centres undefined) | inactive |  |  |
| CCOC(=O)C1=C[C@@H](OC(CC)CC)[C@H](NC(C)=O)[C@@H](N)C1 | inactive |  |  |
| CC(C)C[C@H](NC(=O)[C@H](Cc1ccccc1)NC(=O)c1cnccn1)B(O)O | inactive |  |  |

| SMILES | Potency [1] | Potency [2] | Potency [3] |
| --- | --- | --- | --- |
| O=C(O)c1cccc(-c2noc(-c3ccccc3F)n2)c1 | inactive | 7.2 nM (active) |  |
| O=C(O)c1cn(-c2ccc(F)cc2)c2cc(N3CCNCC3)c(F)cc2c1=O | inactive | inactive |  |
| Clc1ccc(C(Cn2ccnc2)OCc2c(Cl)cccc2Cl)c(Cl)c1 (centres undefined) | 7.94 µM (active) |  |  |
| CN1C(C(=O)Nc2ccccn2)=C(O)c2sccc2S1(=O)=O | inactive | inactive |  |
| Cc1cc(=O)c2c(O)c3c(O)cc(=O)c4c3c3c(cc(O)c1c23)C(C)(C)C=4O | 3.98 µM (active) | inactive |  |
| N=C(N=C(N)N)N1CCOCC1 | inactive | inactive |  |
| CC1(C)C(=O)N(CCN2CCC(C(=O)c3ccc(F)cc3)CC2)c2ccccc21 | 0.891 µM (active) |  |  |
| COC(=O)C1=C(C)NC(C)=C(C(=O)OC(C)C)C1c1cccc2nonc12 (centres undefined) | inactive |  |  |
| O=C(NC(Cc1cc(=O)[nH]c2ccccc12)C(=O)O)c1ccc(Cl)cc1 (centres undefined) | inactive | inactive |  |
| COC1=C(OC)C(=O)C(CCCCCCCCCCO)=C(C)C1=O | inactive | inactive |  |
| CCOC(=O)c1c(C)n(C)c2ccc(O)cc12 | inactive | inactive |  |
| Cc1ncc([N+](=O)[O-])n1CC(C)O (centres undefined) | inactive | inactive |  |
| CC1=C(C)C(=O)C(C(CCCCCC(=O)O)c2ccccc2)=C(C)C1=O (centres undefined) | inactive | inactive |  |
| Cc1cc2cc3c(C)cc(=O)oc3c(C)c2o1 | inactive | inactive | inactive |
| CCC[C@@H]1C[C@@H](C(=O)N[C@@H]([C@H]2O[C@H](SC)[C@H](O)[C@@H](O)[C@H]2O)[C@@H](C)O)N(C)C1 | inactive | inactive |  |
| CC(C)(S)[C@@H](N)C(=O)O | inactive | inactive | inactive |
| COC(=O)C1=C(C)NC(C)=C(C(=O)OCCCN2CCC(c3ccccc3)(c3ccccc3)CC2)C1c1cccc([N+](=O)[O-])c1 (centres undefined) | 2 µM (active) | inactive | 16100 nM (active) |
| CN(c1nccc(=O)[nH]1)C1CCN(c2nc3ccccc3n2Cc2ccc(F)cc2)CC1 | 1.78 µM (active) | inactive |  |
| Cc1c(C(=O)NN2CCCCC2)nn(-c2ccc(Cl)cc2Cl)c1-c1ccc(Cl)cc1 | 2.82 µM (active) | inactive |  |

| SMILES | Potency [1] | Potency [2] | Potency [3] |
| --- | --- | --- | --- |
| C[Se]CCC(N)C(=O)O (centres undefined) | inactive | inactive |  |
| COc1ccc(C2(C#N)CCC(C(=O)O)CC2)cc1OC1CCCC1 (centres undefined) | inactive | inactive | inactive |
| CC1Cc2ccccc2N1NC(=O)c1ccc(Cl)c(S(N)(=O)=O)c1 (centres undefined) | inactive | inactive |  |
| CCN(CC)CCOc1ccc(Cc2ccccc2)cc1 | 5.01 µM (active) | inactive | inactive |
| CCN(CCO)CCCC(C)Nc1ccnc2cc(Cl)ccc12 (centres undefined) | inactive | inactive | inactive |
| CCCCCCCCOc1ccccc1C(=O)Nc1ccc(C(=O)OCC[N+](C)(CC)CC)cc1 | inactive | inactive | inactive |
| O=C(CS(=O)Cc1ccco1)NCC=CCOc1cc(CN2CCCCC2)ccn1 (centres undefined) | inactive | inactive |  |
| CC(C)[C@H](N)C(=O)OCCOCn1cnc2c(=O)[nH]c(N)nc21 | inactive | inactive |  |
| N=C(N)c1ccc2cc(OC(=O)c3ccc(N=C(N)N)cc3)ccc2c1 | inactive | inactive | inactive |
| O=P(O)(O)C(O)(Cn1ccnc1)P(=O)(O)O | inactive | inactive | inactive |
| O=C(NCCO[N+](=O)[O-])c1cccnc1 | inactive | inactive | inactive |
| CC[C@]1(O)C[C@H]2CN(CCc3c([nH]c4ccccc34)[C@@](C(=O)OC)(c3cc4c(cc3OC)N(C=O)[C@H]3[C@@](O)(C(=O)OC)[C@H](OC(C)=O)[C@]5(CC)C=CCN6CC[C@]43[C@@H]65)C2)C1 | inactive | inactive | inactive |
| C[C@H](Cn1cnc2c(N)ncnc21)OCP(=O)(O)O | inactive | inactive |  |
| Nc1ccn([C@@H]2O[C@H](CO)[C@@H](O)C2O)c(=O)n1 (some centres undefined) | inactive | inactive |  |
| CC(C)c1ccc2oc3nc(N)c(C(=O)O)cc3c(=O)c2c1 | inactive | 405 nM (active) | inactive |
| O=c1oc2cc(O)ccc2s1 | inactive | inactive |  |
| CCCOc1ccc2nc(NC(=O)OC)[nH]c2c1 | inactive | inactive |  |
